# Most compounds without a hit are left out; they make up all but 19% or so of the library.
# IL1B secr inh = inhibitors of inflammasome signaling (IL-1 beta secretion). activity change, % at 57.5 µM. 360,000 compounds, 4.7% hits. THP-1 LPS/ATP IL-1B secretion, AlphaLISA, 16 h; stronger effect = lower value; in the data active = activity change below about -50%; inconclusive = mostly about -30% to -49%
#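 THP-1 cells pretreated 1 hr with compounds (up to 57.5 uM final), then stimulated with LPS (250 ng/mL final) plus ATP (1.25 mM final); secreted IL-1B measured by AlphaLISA after 16 hr, decreased signal indicating inhibition.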
# HT1080 IDH1KD tx = toxicity to HT-1080 IDH1 knockdown cells (counter line). Potency, µM (titrated, usually from 46.1 µM), inactives show at the highest dose activity, negative = toxicity, hits mostly cytotoxic. HT-1080 IDH1 knockdown viability, ATP luminescence, 48 h. AID 686971. 360,000 compounds, 2% hits;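 also: potency is read from the fitted curve at half-maximal effect; 0% = DMSO wells and -100% = cell-free medium wells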
#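 Luminescent ATP read-out (CellTiter-Glo, 10 min at room temperature) after 48 h compound exposure at 37 °C gave viability of IDH1-knockdown HT-1080 cells. Activity was normalised to DMSO and cell-free wells, then fitted as concentration-response curves.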
# TDP1 cell noCPT = qHTS for Inhibitors of human tyrosyl-DNA phosphodiesterase 1 (TDP1): qHTS in cells in absence of CPT. 420,000 compounds, 15% hits. DT40 Tdp1-/- hTDP1 cells, no CPT, ATP luminescence, 48 h. Potency, µM (series often up to 46.2 µM), without a hit: top-dose activity change, negative = growth inhibition, hits mostly inhibitors; also: potency is read from the fitted curve at half-maximal effect; nearly all actives have a fitted effect of over 55% in size
#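 Readout: luminescence from CellTiter-Glo after 30 min in the dark at RT. Cells: DT40 Tdp1-/- with stable hTDP1, 400/well. Exposure: compounds alone, ≥48 hr, 37 °C.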
# TDP1 cell CPT = growth inhibition of DT40 Tdp1-/-;hTDP1 cells with camptothecin (screen for TDP1 inhibitors) | chicken DT40 Tdp1-/-;hTDP1 cells + 20 nM CPT, ATP luminescence, 48 h | Potency, µM (series often up to 46.2 µM), without a hit: at the highest dose activity change, negative = growth inhibition, hits mostly inhibitors | 420,000 compounds, 12% hits | AID 686979; also: potency is read from the fitted curve at half-maximal effect; nearly all actives have a fitted effect of over 55% in size
#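 Chicken DT40 Tdp1-/- cells complemented with human TDP1, 400 cells/well, exposed to compounds plus 20 nM camptothecin for at least 48 h at 37 C; viability read as ATP content by CellTiter-Glo luminescence.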
# HT1080-NT tox = kills 2HG-producing HT-1080-NT fibrosarcoma cells; Potency, µM (doses to about 46.1 µM), without a hit: top-dose activity, negative = less viability, usual class: cytotoxic; HT-1080-NT fibrosarcoma viability, CellTiter-Glo ATP luminescence, 48 h; 360,000 compounds, 1.6% hits; AID 686970;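 also: NT is the 2HG producing partner of a matched IDH1 knockdown line; potency is read from the fitted curve at half-maximal effect; 0% = DMSO-treated cells and -100% = media-only wells without cells; nearly all actives have a fitted effect of over 55% in size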
#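 Toxicity toward the 2HG-producing NT line was scored as %Activity, normalised to DMSO and no-cell wells, from CellTiter-Glo luminescence after 48 hours' treatment.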
# The depositor's hits bear a star; i = inactive; ? = inconclusive; · = no result shown; ! = not confirmed by another sample; [ ] = dose if it differs, or a comment. Unless noted, calls follow the shape of the dose curve; as a rule, active = well fitted curve in the direction sought with a large enough effect; inconclusive = small, poorly fitted or top-dose-only effect, or another doubt; inactive = no such curve, though single readings can be large; an effect the other way counts as inactive or inconclusive. Unless noted, % is scaled to controls: 0 for no effect and ±100 for the full control effect.
SMILES,IL1B secr inh,HT1080 IDH1KD tx,TDP1 cell noCPT,TDP1 cell CPT,HT1080-NT tox
Cc1ccc(/C=C/C(=O)N2CCc3ccccc32)o1,-81*,?,13µM*,6.5µM*,-2%
COc1ccc(Nc2nc(NCc3ccco3)nc(N/N=C/c3ccccc3F)n2)cc1,?,-12%,16µM*,18µM*,-6%
OC[C@@H]1CN(Cc2ccccc2)C[C@H](n2ccc3c(N4CCCC4)ncnc32)O1,-56*,26%,?,-7%,12%
CCOc1ccc(-c2nc(SCC(=O)Nc3ccc(C)c(C)c3)n3[nH]c(=O)cc3n2)cc1,·,·,-28%,-15%,·
O=C(NCc1cccnc1)c1ccccc1[N+](=O)[O-],13,-7%,-20%,19%,-7%
COCCCn1cc(CN2CC(N3CCN(Cc4ccccc4F)CC3)CS2(=O)=O)nn1 (stereo unspecified),-2,7%,-9%,-10%,24%
COC(=O)N1c2ccccc2CCc2ccccc21,4,?,16µM*,21µM*,?
COc1ccccc1C(=O)N/C(=C\c1cn(C)c2ccccc12)C(=O)N1CCCC1,0,-4%,-10%,?,-27%
CCCc1cc(CNC(=O)C2CCC(=O)N(Cc3ccccc3OC)C2)on1 (stereo unspecified),21,18%,1%,-2%,11%
Cc1ccc([N+](=O)[O-])cc1Nc1nc(N2CCOCC2)nc(N2CCOCC2)n1,-21,1%,-22%,4%,16%
O=C1NC(=Nc2ccccc2)S/C1=C\c1cccn1-c1ccccc1,-5,?,21µM*,9.2µM*,?
CC1COc2c(N3CCN(C)CC3)c(F)cc3c(=O)c(C(=O)O)cn1c23 (stereo unspecified),-21,6%,13µM*!,21µM*!,1%
c1ccc(-c2csc3ncnc(NCCN4CCOCC4)c23)cc1,-11,?,9.2µM*,12µM*,?
COc1cc2nc(Nc3ccc(C)c(C)c3)nc(N)c2cc1OC,-98*,?,15µM*,23µM*,?
Cc1ccc(NC(=O)Cn2c(=O)n(Cc3ccco3)c(=O)c3ccc(C(=O)NC4CCCC4)cc32)c(C)c1,·,·,16µM*,16µM*,·
CCCCNc1ccc(-c2nc(-c3ccccn3)no2)cc1[N+](=O)[O-],·,·,-10%,-11%,·
Cc1ccccc1COc1ccc(/C=N/NC(=O)c2nnn(-c3nonc3N)c2CN2CCC(C)CC2)cc1,?,-2%,3.3µM*,10µM*,-18%
Cc1ccc(OCC(=O)NCCc2c[nH]c3ccccc23)cc1,-27,-15%,-22%,3%,-16%
Cc1nc2ncccn2c1-c1csc(Nc2ccc(N(C)C)cc2)n1,?,?,0.018µM*,0.0052µM*,?
Cc1ccc(Nc2ncnc(N)n2)cc1C,-11,8%,5%,-14%,6%
CCc1nc2c(OCC3CCCCC3)cccn2c1N(C)C(=O)c1ccccc1F,-18,?,16µM*,?,?
Cc1cccc(NC(=O)c2sc(-n3nc(C)c(CCC(C)C)c3C)nc2C)c1C,·,·,21µM*,?,·
CCCCCN(C(=O)CCC(=O)OCC(=O)c1ccc(F)c(F)c1)c1c(N)n(CCCC)c(=O)[nH]c1=O,5,-2%,4%,-13%,-1%
O=C(Cc1ccccc1[N+](=O)[O-])N/N=C/c1cccnc1,20,1%,0%,-24%,10%
O=C(NCC(c1ccco1)N1CCc2ccccc21)c1ccccc1 (stereo unspecified),-17,-15%,?,?,-24%
SMILES,IL1B secr inh,HT1080 IDH1KD tx,TDP1 cell noCPT,TDP1 cell CPT,HT1080-NT tox
COc1ccc(-c2cn3c(n2)sc2cc(C(=O)Nc4ccc(C)c(Cl)c4)ccc23)cc1,·,·,5%,-2%,·
Cc1c(C(=O)NN2CCCCC2)nn(-c2ccc(Cl)cc2Cl)c1-c1ccc(I)cc1,·,·,30µM*,?,·
COc1cc(-c2cc(C(=O)Nc3ccccc3N3CCOCC3)c3ccccc3n2)cc(OC)c1OC,-67*,9%,21µM*,18µM*,1%
CC(C)(C)SCCNS(=O)(=O)c1ccc(C#N)cc1,3,18%,?,-11%,-2%
CN(CC(=O)NC1CC1)S(=O)(=O)c1cc(Cl)ccc1Cl,14,3%,13%,8%,15%
Cc1ccc2c(CN3CCCCC3CCO)cc(=O)oc2c1 (stereo unspecified),10,20%,2%,-2%,12%
COc1ccc(Cn2c(SCc3ccc(C(=O)NC4CCCC4)cc3)nc3cccnc32)cc1,·,·,18µM*,?,·
Cc1ccc(-n2c(=O)c3c4c(sc3n(CC(=O)Nc3cccc(Cl)c3)c2=O)CCCCC4)cc1C,·,·,3%,3%,·
CCOC(=O)c1cnc(-n2nc(C)cc2C)nc1Oc1ccc(C#N)cc1,15,5%,-27%,-11%,13%
O=C(O)[C@H]1CCCC[C@H]1C(=O)Nc1ccc(Nc2ccccc2)cc1,-9,-1%,?,-13%,1%
O=C(Nc1ccncc1)OCc1ccccc1,-16,-6%,21µM*,?,-14%
Cc1ccc2cc(CN(CC3CCCO3)C(=S)Nc3ccccc3)c(=O)[nH]c2c1 (stereo unspecified),?,?,15µM*,?,?
O=S(=O)(CCNCc1cccs1)c1ccc(Cl)cc1,-17,9%,7%,-9%,-8%
O=C(Cc1ccccc1)Nc1c(C(=O)N2CCN(c3ccc(F)cc3)CC2)oc2ccccc12,·,·,26µM*,16µM*,·
Cc1ccc(S(=O)(=O)N(C)c2ccc(C(=O)NC3CCCCC3)cc2)cc1,-11,-3%,?,?,-4%
COCCCNC(=O)c1ccc2c3c(onc13)-c1ccccc1C2=O,-98*,?,15µM*,7.3µM*,?
CC(O)c1nc2ccccc2n1C(C)c1ccccc1 (stereo unspecified),19,-4%,?,-28%,-3%
COc1cc2c(cc1OC)CN(C(=O)C1CCCN1S(=O)(=O)c1ccc(C)cc1)CC2 (stereo unspecified),-17,1%,?,-25%,-1%
Cc1cccc(C(=O)N2CCc3cc(CNC(=O)CCc4ccccc4)ccc32)c1,·,·,13µM*,15µM*,·
CC(=O)N1CCCc2cc(S(=O)(=O)N3CCCC(C(=O)NCc4ccccc4)C3)ccc21 (stereo unspecified),-14,1%,26µM*!,?,0%
O=C(Nc1ccccc1N1CCCCC1)C1=COCCO1,34,0%,12µM*,?,-17%
COC(=O)c1c(NC(=O)c2ccccc2)sc(C(N)=O)c1C,40,?,?,-1%,-22%
CCC1CCCCN1C(=O)COC(=O)c1ccc(Br)o1 (stereo unspecified),15,5%,2%,-15%,-5%[9.24 µM]
CCOCCCN(CCC#N)C(=O)C1CCN(S(=O)(=O)c2ccc(-n3cnnn3)cc2)CC1,27,3%,5%,-3%,-2%
